Screening results (PubChem BioAssay)
CIT2-GFP yeast – modulators of TOR pathway CIT2-GFP in S. cerevisiae; actives 0.065% (n = 320,000); GFP response vs DMSO, % at 10 µM; S. cerevisiae CIT2-GFP strain, flow cytometry, 3 h; 100 means same as DMSO wells;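 active means GFP response relative to DMSO above a set limit, near the screen mean plus 3 SD, cut at about 150% in these data; inconclusive means Fewer than 70 cells measured for a yeast strain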;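 further: ratio of well median GFP fluorescence to mean of DMSO wells on the plate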
AGP1-GFP MLPCN – yeast TOR pathway AGP1-GFP modulation | S. cerevisiae AGP1-GFP multiplex flow cytometry, 3 h; GFP as percent of DMSO wells | actives 0.02% (n = 320,000) | GFP response vs DMSO, % at 10 µM;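 active means GFP response relative to DMSO above a set limit, near screen average plus 3 SD, cut at about 150% in these data; inconclusive means fewer than 70 cells counted for the yeast strain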;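 further: median GFP channel fluorescence of the gated AGP1 strain per well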
MEP2 TOR yeast – modulators of TOR pathway MEP2-GFP in S. cerevisiae | S. cerevisiae MEP2-GFP strain, flow cytometry GFP, 3 h; 100% = DMSO control level | GFP response vs DMSO, % at 10 µM | actives 0.51% (n = 330,000) | AID 2016;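 active means GFP response versus DMSO above a set limit, roughly screen mean plus 3 SD, cut at about 180% in these data; inconclusive means fewer than 70 cells counted for a yeast strain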;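 further: median GFP fluorescence of the barcode-gated MEP2-GFP cells per well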
RPL19A-GFP yeast – alters RPL19A-GFP fluorescence in TOR pathway yeast screen. percent response vs DMSO, % at 10 µM. S. cerevisiae RPL19A-GFP strain, flow cytometry, 3 h; hits give low values. actives 0.3% (n = 330,000);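 active means percent response vs DMSO below 50%; inconclusive means fewer than 70 events counted for the yeast strain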;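 further: median channel GFP fluorescence of the barcoded RPL19A-GFP strain; ratio of sample median GFP to plate DMSO average so 100% = DMSO; lower means less RPL19A-GFP as with rapamycin TOR inhibition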
VLA-4 inh – inhibition in a human VLA-4 binding assay; P13612; VLA-4 expressing cells, ligand binding flow cytometry; inhibition, % (about 7 µM as worked out from the volumes in the protocol); actives 0.2% (n = 330,000); AID 2557; in the data active means inhibition above about 50%
Target sequence (P13612 whole entry, looked up): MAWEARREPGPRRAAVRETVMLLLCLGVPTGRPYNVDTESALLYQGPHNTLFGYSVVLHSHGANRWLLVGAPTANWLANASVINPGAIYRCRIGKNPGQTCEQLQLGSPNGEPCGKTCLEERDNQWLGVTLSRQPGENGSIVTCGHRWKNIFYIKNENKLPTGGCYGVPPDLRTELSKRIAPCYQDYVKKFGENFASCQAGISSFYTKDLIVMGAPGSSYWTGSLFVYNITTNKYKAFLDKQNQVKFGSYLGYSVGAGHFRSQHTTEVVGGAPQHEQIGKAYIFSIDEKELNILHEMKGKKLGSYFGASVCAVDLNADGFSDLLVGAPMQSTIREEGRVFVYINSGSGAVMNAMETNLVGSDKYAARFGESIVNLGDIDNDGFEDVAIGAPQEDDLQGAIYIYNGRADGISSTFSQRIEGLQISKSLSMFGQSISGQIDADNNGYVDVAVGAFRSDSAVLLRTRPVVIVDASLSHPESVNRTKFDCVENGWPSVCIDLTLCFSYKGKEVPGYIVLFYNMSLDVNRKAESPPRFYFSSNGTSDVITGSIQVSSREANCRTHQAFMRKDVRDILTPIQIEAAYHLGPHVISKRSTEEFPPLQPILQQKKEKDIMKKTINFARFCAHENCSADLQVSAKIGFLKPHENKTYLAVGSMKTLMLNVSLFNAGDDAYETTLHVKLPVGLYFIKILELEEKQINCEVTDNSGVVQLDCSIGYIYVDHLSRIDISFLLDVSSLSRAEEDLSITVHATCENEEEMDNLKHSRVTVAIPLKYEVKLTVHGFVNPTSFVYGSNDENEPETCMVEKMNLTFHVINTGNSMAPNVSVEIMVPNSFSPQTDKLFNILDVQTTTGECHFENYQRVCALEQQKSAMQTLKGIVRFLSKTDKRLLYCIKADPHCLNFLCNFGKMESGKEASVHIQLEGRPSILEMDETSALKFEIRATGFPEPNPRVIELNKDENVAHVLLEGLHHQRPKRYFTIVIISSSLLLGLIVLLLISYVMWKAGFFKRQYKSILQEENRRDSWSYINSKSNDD
LAP4 TOR yeast – modulators of TOR pathway LAP4-GFP in S. cerevisiae; GFP response vs DMSO, % at 10 µM; actives 0.34% (n = 320,000); S. cerevisiae LAP4-GFP multiplex, flow cytometry GFP, 3 h; median GFP as percent of DMSO wells;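 active means GFP response vs DMSO above a set limit, about the screen mean plus 3 SD, cut at about 150% in these data; inconclusive means under 70 cell events counted for the yeast strain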
Active calls of the source: *; ? = inconclusive; . = not tested or not shown; ! = a repeat was not active; [ ] = another dose, or the depositor's remark. The list is not random: actives were taken first. Their share in the collection is about 1.1%.

SMILES	CIT2-GFP yeast	AGP1-GFP MLPCN	MEP2 TOR yeast	RPL19A-GFP yeast	VLA-4 inh	LAP4 TOR yeast
Cc1ccc(NC(=O)CCNS(=O)(=O)c2ccc3c(c2)CCC(=O)N3)cc1	109.0	104.4	100.5	100.2	16.9	100.7
NC(=O)C(c1cccc(Cl)c1)c1ncc(C(F)(F)F)cc1Cl (centres undefined)	?	20.3	239.1*[may fluoresce violet]	53.2	-8.9	85.0
CC(C)c1c(O)nc(SCC(=O)N2CCCCC2)[nH]c1=O	?	17.1	241.1*[may fluoresce violet]	65.8	3.6	81.4
NS(=O)(=O)c1ccc(NC(=O)Nc2ccc3c(c2)OCO3)cc1	?	?	99.7	?	-28.9	70.7
Cc1ccc(S(=O)(=O)N2CCOCC2)cc1NC(=O)COC(=O)c1cccnc1Cl	95.8	96.7	101.6	102.5	6.4	93.3
CCC(C)(C)NC(=O)C(c1ccco1)N(C(=O)CNC(=O)c1cccs1)c1cccnc1 (centres undefined)	?	40.6	288.5*[may fluoresce violet]	53.7	10.8	90.8
O=[N+]([O-])c1cccc(-c2cn3nc(-c4ccccc4)c(-c4ccccc4)nc3n2)c1	103.5	98.1	106.9	103.1	-2.7	102.6
N#C/C(C(N)=O)=c1/ccc2c(c1)N1C3=C(CCCC3)CC3CCCCC31N=2 (centres undefined)	80.9	89.6	104.3	93.1	-10.1	159.7*
O=S1(=O)NC(C2CC2c2ccccc2)CCO1 (centres undefined)	83.0	90.8	94.9	104.2	-2.3	101.6
Cc1ccc(C(=O)NCC(=O)NCC(c2cccs2)N(C)C)cc1C (centres undefined)	103.3	99.2	105.5	106.1	5.8	106.4
Cc1ccc(-c2nn3cnnc3c3ccccc23)cc1	87.6	112.3	92.0	104.2	0.0	96.2
COc1ccc2oc(C(=O)NCc3cc(OC)c(OC)cc3OC)c(C)c2c1	106.9	102.3	100.3	96.6	-5.7	104.2
O=C(Nc1cccc([N+](=O)[O-])c1)c1ccccc1	95.3	98.3	97.8	98.0	8.3	106.5
Cn1nc(-c2ccc(Cl)cc2)nc2c(=O)n(C)c(=O)nc1-2	61.5	105.4	110.6	51.8	9.3	203.0*
CC[C@@]1(C(=O)OC)N[C@H](CN(C)C(=O)c2ccc(C(C)(C)C)cc2)[C@@H]2C(=O)N(Cc3ccccc3)C(=O)[C@@H]21	91.0	102.3	102.1	105.1	32.8	99.8
O=C(CNC(=O)c1ccccc1F)Nc1ccc2c(c1)OCO2	98.0	90.0	90.6	93.1	-4.5	93.8
CC(=O)Nc1cccc(OCc2cnc(Cl)s2)c1	87.2	87.9	93.2	89.5	1.7	88.6
CCn1nc(C)c(/C=N/NC(=O)c2ccc3c(c2)c(C)c(C)n3Cc2ccccc2)c1C	?	?	279.4*[may fluoresce violet]	21.9*[may fluoresce violet]	0.4	97.6
O=C(NCc1ccccc1Cl)C1CCN(S(=O)(=O)c2cccs2)CC1	?	?	205.4*[may fluoresce violet]	41.7*[may fluoresce violet]	-8.3	56.0
CCOC(=O)c1ccc(N2CN(C3CCCCC3)CNC2=S)cc1	?	?	237.0*[may fluoresce violet]	30.9*[may fluoresce violet]	10.4	97.6
Cc1cccc(NS(=O)(=O)c2ccc(-n3cccn3)cc2)c1C	?	?	130.3	22.4*[may fluoresce violet]	3.2	75.8
Cc1nnc(NC(=O)CSc2nnc(CNC(=O)c3ccc(S(=O)(=O)N(C)C)cc3)o2)s1	91.4	100.0	97.2	94.7	-2.2	103.0
O=C(O)C1CC=CCC1C(=O)NNS(=O)(=O)c1ccccc1 (centres undefined)	95.7	92.7	99.1	93.5	6.9	96.9
CCc1ccc(NC(=O)C(C)Sc2nc(-c3ccco3)c(C#N)c(=O)[nH]2)cc1 (centres undefined)	102.2	102.2	102.9	95.2	5.1	100.3
COc1ccc(Nc2cc(C)nc(NCc3ccccc3)n2)cc1	105.6	106.2	101.8	98.7	10.3	103.2
SMILES	CIT2-GFP yeast	AGP1-GFP MLPCN	MEP2 TOR yeast	RPL19A-GFP yeast	VLA-4 inh	LAP4 TOR yeast
NC(=O)C1CCN(c2nc3c(S(=O)(=O)c4ccccc4)nnn3c3ccccc23)CC1	98.1	93.5	100.8	92.5	5.0	93.0
COC(=O)C1=C(C)NC(C)=C(C(=O)OC)C1c1ccc(-c2cccc(Cl)c2Cl)o1	95.9	99.4	106.1	100.8	2.6	109.0
COc1ccc2nc(/C=N/NC(=O)CCCCCNC(=O)OC(C)(C)C)ccc2c1	?	?	204.1*[may fluoresce violet]	61.6	-1.0	108.3
Cc1ccc(CSCC(=O)N2CCOCC2)cc1	?	?	235.7*[may fluoresce violet]	56.1	-3.3	72.3
COC(=O)c1cc(NC(=O)c2c(Cl)nc3sccn23)cc(C(=O)OC)c1	90.0	100.8	188.2*	95.4	11.9	84.4
CC(C)N(Cc1ccccc1)C(=O)CN1C(=O)NC2(CCCCCC2)C1=O	96.4	102.0	102.2	99.7	6.2	98.5
COc1ccc(C(=O)NCc2ccon2)cc1OC1CCN(C(C)C)CC1	96.8	98.9	95.2	101.8	8.3	87.5
COc1ccc(C2c3c(oc4ccccc4c3=O)C(=O)N2CCN2CCOCC2)cc1OC (centres undefined)	90.3	74.0	187.6*	53.5	14.4	96.5
Cc1ccc(S(=O)(=O)N(CC(=O)Nc2ccccc2C(=O)O)c2ccccc2C)cc1	99.2	106.9	101.9	100.1	-0.6	104.8
Cc1ccccc1N1CCN(C(=O)c2ccccc2NC(=O)c2ccccc2C(=O)O)CC1	82.8	98.3	96.3	88.5	7.8	123.4
COC(=O)Nc1ccc2c(c1)N(C(=O)CCN1CCN3CCCC3C1)c1ccccc1CC2 (centres undefined)	100.0	130.7	229.1*!	79.6	7.6	156.9*!
COc1ccc2c(c1)NC(=O)CC(c1ccccc1)=N2	104.4	104.6	104.5	102.6	15.7	104.8
CCCN1C(=O)C(=O)c2cc(Cl)ccc21	90.3	93.8	92.7	88.3	-0.6	90.6
CCOCCCNC(=O)/C(C#N)=C/c1ccc(-c2ccc(S(=O)(=O)N3CCOCC3)cc2)o1	96.1	100.5	98.4	101.0	4.3	89.5
COc1ccc(C(CNC(=O)Cc2c(F)cccc2Cl)N2CCCCC2)cc1 (centres undefined)	?	19.3	299.2*[may fluoresce violet]	95.9	7.5	75.8
CC(=O)N(Cc1ccc(Cl)cc1)c1cnccn1	?	?	293.0*[may fluoresce violet]	56.8	6.6	85.9
COCC(=O)Nc1cc([N+](=O)[O-])ccc1C	102.3	30.5	216.5*	.	-0.2	92.1
